Here are results for eight molecules from PubChem BioAssay (NCI).

Some test systems named below: HCT-15 colon; HT29 colon; SNB-75 CNS; SNB-19 CNS; U251 CNS; PC-3 prostate; SK-MEL-5 melanoma; UACC-62 melanoma; LOX IMVI melanoma; SK-MEL-28 melanoma; SK-MEL-2 melanoma; EKVX NSCLC; SN12C renal; UO-31 renal; TK-10 renal; ACHN renal; CAKI-1 renal; A498 renal; MOLT-4 leukemia; CCRF-CEM leukemia.
What all share (assay): NCI-60 one-dose screen, 48 h (100 = growth as untreated, 0 = no growth, -100 = all killed)
Common to all, as to details: 10 µM unless noted

About 83,000 compounds went through this panel and 20% of them were active in at least one assay; those are over-represented in the sample as a whole.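 96-well plates, one dose, 48 hours. Percent growth reported; active if below 10.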 Unmarked numbers belong to inactive results. Active and inactive are the calls of the source.

In the case of `Cc1ccc(NC(=O)CNc2cc(C(N)=O)cc(F)c2C)c(Cl)c1`, the growth in the test with HCT-15 colon was 103%; in the test with HT29 colon, 114%; in the test with SNB-75 CNS it was 48.4%; in the test with SNB-19 CNS, 101%; in the test on U251 CNS it was 106%; in the test with PC-3 prostate it was 85.7%. For the same molecule, the growth in the test on SK-MEL-5 melanoma was 97.1%; with UACC-62 melanoma, 81.5%; in the test on LOX IMVI melanoma, 94.1%; in the test with SK-MEL-28 melanoma, 99.5%; with SK-MEL-2 melanoma, 101%; in the test on EKVX NSCLC, 47.5%. Moreover, the growth with SN12C renal is 77.1%; in the test with UO-31 renal, 50.4%; in the test on TK-10 renal, 102%; with ACHN renal, 88.9%; in the test on CAKI-1 renal, 62.6%; with A498 renal, 39%. For the same molecule, the growth in the test with MOLT-4 leukemia was 90.5%.

As for `Oc1cccc2ccc(-c3nnc(SCc4ccc(O)c5ncccc45)o3)nc12`, the growth with HCT-15 colon is 8.78% (active); in the test on HT29 colon, 56.8%; in the test with SNB-75 CNS, 34.3%; with SNB-19 CNS it was 12.9%; in the test on U251 CNS, 13.3%; in the test with PC-3 prostate, 9.67% (active). Also, the growth is -63.7% (active) with SK-MEL-5 melanoma; 9.35% (active) in the test with UACC-62 melanoma; 8.81% (active) in the test with LOX IMVI melanoma; 35.2% in the test on SK-MEL-28 melanoma; 8.17% (active) with SK-MEL-2 melanoma; 17.5% with EKVX NSCLC. The growth is 7.07% (active) with SN12C renal; -6.85% (active) in the test with UO-31 renal; 27.9% in the test with TK-10 renal; 7.94% (active) in the test with ACHN renal; 8.28% (active) in the test on CAKI-1 renal; 35.2% with A498 renal. The growth was 19.6% in the test on CCRF-CEM leukemia and 17.4% in the test with MOLT-4 leukemia.

With `COc1ccc(-c2nc3ccc(-c4nnc(SCC(=O)Nc5ccc(C(=O)/C=C/c6ccc(Cl)cc6)cc5)o4)cc3[nH]2)cc1`, the growth is 86.1% in the test with HCT-15 colon; 104% in the test on HT29 colon; 94.7% in the test with SNB-75 CNS; 108% with SNB-19 CNS; 94.3% in the test on U251 CNS; 94.9% in the test on PC-3 prostate. The growth in the test with SK-MEL-5 melanoma is 98.9%; with UACC-62 melanoma, 94%; in the test with LOX IMVI melanoma it was -29.9% (active); with SK-MEL-28 melanoma it was 101%; with SK-MEL-2 melanoma, 111%; in the test on EKVX NSCLC, 99.7%. The growth is 88.3% in the test with SN12C renal; 85.3% with UO-31 renal; 120% with TK-10 renal; 97.7% in the test with ACHN renal; 97.2% in the test on CAKI-1 renal; 84.3% in the test with A498 renal. Further, the growth is 96% in the test with CCRF-CEM leukemia and 88.3% in the test with MOLT-4 leukemia.

`Cc1nn(-c2ccccc2)c2ncnc(N/N=C/c3ccccc3)c12`: the growth in the test with HCT-15 colon was 85.4%; with HT29 colon it was 89.1%; with SNB-75 CNS, 82.9%; in the test on SNB-19 CNS it was 84.4%; with U251 CNS it was 85%; with PC-3 prostate, 85.2%. Also, the growth in the test on SK-MEL-5 melanoma is 92.2%; in the test with UACC-62 melanoma it was 90.6%; in the test with LOX IMVI melanoma it was 105%; in the test with SK-MEL-28 melanoma, 98.4%; with SK-MEL-2 melanoma, 104%; with EKVX NSCLC it was 89.6%. In addition, the growth is 81% in the test with SN12C renal; 75.3% in the test with UO-31 renal; 113% with TK-10 renal; 85.8% in the test on ACHN renal; 102% in the test with CAKI-1 renal; 74.1% in the test with A498 renal. For the same molecule, the results for the growth with CCRF-CEM leukemia and with MOLT-4 leukemia were 88.3% and 87.1%, respectively.

`COc1cc(-c2nn(C(C)(C)C)cc2-c2ccnc(NCCCNS(=O)(=O)c3ccc(Cl)cc3)n2)ccc1Cl`: the growth in the test with HCT-15 colon is 51.5%; with HT29 colon, 49.4%; in the test with SNB-75 CNS it was 41.7%; with SNB-19 CNS it was 87.1%; with U251 CNS it was 77.3%; with PC-3 prostate, 30.5%. Further, the growth is 77% with SK-MEL-5 melanoma; 61.7% with UACC-62 melanoma; 65.4% with LOX IMVI melanoma; 84.2% in the test on SK-MEL-28 melanoma; 82.5% in the test on SK-MEL-2 melanoma; 31.3% with EKVX NSCLC. The growth with SN12C renal is 46%; in the test with UO-31 renal, 32.7%; with TK-10 renal, 66.1%; with ACHN renal, 64.1%; with CAKI-1 renal, 17.7%; in the test with A498 renal, 49.4%. In addition, the growth in the test with MOLT-4 leukemia is 31%.

For `CCC(CC)N1C(=O)/C(=c2\sc3n(c2=O)NC2C(N=3)N(CC)C(=O)N2CC)c2ccccc21` (configuration not stated), the growth in the test with HCT-15 colon was 34.5%; with HT29 colon, 44.7%; with SNB-75 CNS, 67.9%; with SNB-19 CNS, 71.4%; with U251 CNS, 58.9%; in the test on PC-3 prostate, 43.9%. Also, the growth in the test on SK-MEL-5 melanoma is 55.6%; in the test with UACC-62 melanoma, 39.9%; in the test with LOX IMVI melanoma it was 39.3%; in the test on SK-MEL-28 melanoma, 57%; with SK-MEL-2 melanoma it was 101%; in the test with EKVX NSCLC, 59.6%. The growth in the test with SN12C renal is 56%; with UO-31 renal, 54.4%; in the test on TK-10 renal, 127%; in the test on ACHN renal it was 50.4%; in the test on CAKI-1 renal, 50.8%; in the test on A498 renal, 52.3%. Further, the values for the growth in the test with CCRF-CEM leukemia and in the test with MOLT-4 leukemia were 55.3% and 59.8%, respectively.

As for `Nn1c(N/N=C/c2nc3ccccc3s2)n[nH]c1=S`, the growth in the test with HCT-15 colon was 122%; in the test with HT29 colon, 112%; in the test with SNB-75 CNS it was 51.5%; with SNB-19 CNS it was 104%; in the test with U251 CNS, 113%; with PC-3 prostate it was 97.8%. Also, the growth in the test with SK-MEL-5 melanoma was 100%; in the test on UACC-62 melanoma it was 92.1%; with LOX IMVI melanoma it was 102%; with SK-MEL-28 melanoma, 114%; in the test with SK-MEL-2 melanoma, 107%; with EKVX NSCLC it was 64.9%. The growth was 86.3% in the test on SN12C renal; 58% with UO-31 renal; 88.3% in the test on TK-10 renal; 98% with ACHN renal; 66.7% with CAKI-1 renal; 77.5% in the test on A498 renal. Also, the growth with MOLT-4 leukemia is 115%.

Consider `COc1c(N2CC3CCCNC3C2)c(F)cc2c(=O)c(C(=O)N/N=C/c3ccccc3)cn(C3CC3)c12` (configuration not stated), for which the growth was 76.3% with HCT-15 colon; 72.6% with HT29 colon; 88.7% with SNB-75 CNS; 101% in the test on SNB-19 CNS; 94.7% with U251 CNS; 86.9% with PC-3 prostate. Further, the growth in the test on SK-MEL-5 melanoma is 87.8%; in the test on UACC-62 melanoma, 105%; in the test on LOX IMVI melanoma, 83.7%; in the test on SK-MEL-28 melanoma, 94.3%; with SK-MEL-2 melanoma, 111%; in the test on EKVX NSCLC, 94.7%. For the same molecule, the growth in the test with SN12C renal is 91.5%; with UO-31 renal, 86.4%; in the test on TK-10 renal, 99.5%; in the test with ACHN renal, 105%; with CAKI-1 renal it was 91.9%; in the test with A498 renal it was 74.9%. For the same molecule, the growth in the test with CCRF-CEM leukemia is 78.2%; with MOLT-4 leukemia, 79.3%.
